# Assay results from the supplement of paper PMC8728848.
# The entries come from a sample that favours the strongest signals as a whole.
# B1: SBD-G4S3-SBD (protein)
# chain: MASIPSSASVQLDSYNYDGSTFSGKIYVKNIAYSKKVTVVYADGSDNWNNNGNIIAASFSGPISGSNYEYWTFSASVKGIKEFYIKYEVSGKTYYDNNNSANYQVSTGGGGSGGGGSGGGGSEFASIPSSASVQLDSYNYDGSTFSGKIYVKNIAYSKKVTVVYADGSDNWNNNGNIIAASFSGPISGSNYEYWTFSASVKGIKEFYIKYEVSGKTYYDNNNSANYQVST
# Key:
# Test in all cases: glycan array binding signal (z-score within array); higher = stronger binding
# Conditions in all cases: glycan notation: IUPAC condensed, linker removed
# [1] = biological target: Fuc(a1-2)Gal(b1-3)GalNAc(a1-3)[Fuc(a1-2)]Gal(b1-4)GlcNAc
# Outline: (§1)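 Glycan array data were curated from 3228 arrays in the Consortium for Functional Glycomics database and kept only where the protein sequence was available. Glycan names were converted to IUPAC-condensed notation, and columns mapping to the same glycan were averaged. The binding signal is a within-array Z-score, averaged across arrays of the same protein sequence at different concentrations or buffers and across linkers. Negative Z-scores can be read as non-binding.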
# [2] = biological target: Fuc(a1-2)Gal(b1-4)GlcNAc(b1-3)Gal(b1-4)GlcNAc(b1-2)Man(a1-3)[Fuc(a1-2)Gal(b1-4)GlcNAc(b1-3)Gal(b1-4)GlcNAc(b1-2)Man(a1-6)]Man(b1-4)GlcNAc(b1-4)GlcNAc
# Outline: as §1
# [3] = biological target: Fuc(a1-2)[Gal(a1-3)]Gal(b1-4)[Fuc(a1-3)]GlcNAc(b1-3)GalNAc
# Outline: as §1
# [4] = biological target: Fuc(a1-2)[GalNAc(a1-3)]Gal(b1-3)GalNAc(a1-3)[Fuc(a1-2)]Gal(b1-4)GlcNAc
# Outline: as §1
# [5] = biological target: Fuc(a1-2)[GalNAc(a1-3)]Gal(b1-4)GlcNAc(b1-2)Man(a1-3)[Fuc(a1-2)[GalNAc(a1-3)]Gal(b1-4)GlcNAc(b1-2)Man(a1-6)]Man(b1-4)GlcNAc(b1-4)GlcNAc
# Outline: as §1
# [6] = biological target: Fuc(a1-2)[GalNAc(a1-3)]Gal(b1-4)[Fuc(a1-3)]GlcNAc(b1-3)GalNAc
# Outline: as §1
# [7] = biological target: Fuc(a1-3)[Gal(b1-4)]Glc6S
# Outline: as §1
# [8] = biological target: Fuc(a1-3)[Gal(b1-4)]GlcNAc
# Outline: as §1
# [9] = biological target: Gal(a1-3)Gal(b1-3)[Fuc(a1-4)]GlcNAc(b1-2)Man(a1-3)[Gal(a1-3)Gal(b1-3)[Fuc(a1-4)]GlcNAc(b1-2)Man(a1-6)]Man(b1-4)GlcNAc(b1-4)GlcNAc
# Outline: as §1
# [10] = biological target: Gal(a1-3)Gal(b1-4)[Fuc(a1-3)]GlcNAc(b1-2)Man(a1-3)[Gal(a1-3)Gal(b1-4)[Fuc(a1-3)]GlcNAc(b1-2)Man(a1-6)]Man(b1-4)GlcNAc(b1-4)GlcNAc
# Outline: as §1
# [11] = biological target: Gal(b1-3)GalNAc(b1-3)Gal(a1-4)Gal(b1-4)Glc
# Outline: as §1
# [12] = biological target: Gal(b1-3)GalNAc(b1-4)[Neu5Ac(a2-3)]Gal(b1-4)Glc
# Outline: as §1
# [13] = biological target: Gal(b1-3)GlcNAc(b1-2)Man(a1-3)[Gal(b1-3)GlcNAc(b1-2)Man(a1-6)]Man(b1-4)GlcNAc(b1-4)GlcNAc
# Outline: as §1
# [14] = biological target: Gal(b1-3)GlcNAc(b1-3)Gal(b1-4)GlcNAc(b1-6)[Gal(b1-3)GlcNAc(b1-3)]Gal(b1-4)Glc
# Outline: as §1
# [15] = biological target: Gal(b1-3)GlcNAc6S
# Outline: as §1
# [16] = biological target: Gal(b1-3)[Fuc(a1-4)]GlcNAc(b1-6)GalNAc
# Outline: as §1
# [17] = biological target: Gal(b1-3)[GlcNAc(b1-6)]GalNAc
# Outline: as §1
# [18] = biological target: Gal(b1-3)[Neu5Ac(a2-6)]GlcNAc(b1-4)Gal(b1-4)Glc
# Outline: as §1
# [19] = biological target: Gal(b1-4)GlcNAc(b1-2)Man(a1-3)[Man(a1-6)]Man(b1-4)GlcNAc(b1-4)GlcNAc
# Outline: as §1
# [20] = biological target: Gal(b1-4)GlcNAc(b1-2)[Gal(b1-4)GlcNAc(b1-6)]Man(a1-6)[Gal(b1-4)GlcNAc(b1-2)Man(a1-3)]Man(b1-4)GlcNAc(b1-4)[Fuc(a1-6)]GlcNAc
# Outline: as §1
# [21] = biological target: Gal(b1-4)GlcNAc(b1-3)Gal(b1-3)GalNAc
# Outline: as §1
# [22] = biological target: Gal(b1-4)GlcNAc(b1-3)Gal(b1-4)GlcNAc(b1-3)Gal(b1-4)GlcNAc(b1-2)Man(a1-3)[Gal(b1-4)GlcNAc(b1-3)Gal(b1-4)GlcNAc(b1-3)Gal(b1-4)GlcNAc(b1-2)Man(a1-6)]Man(b1-4)GlcNAc(b1-4)GlcNAc
# Outline: as §1
# [23] = biological target: Gal(b1-4)GlcNAc(b1-3)Gal(b1-4)GlcNAc(b1-3)Gal(b1-4)GlcNAc(b1-3)Gal(b1-4)GlcNAc(b1-2)Man(a1-3)[Gal(b1-4)GlcNAc(b1-3)Gal(b1-4)GlcNAc(b1-3)Gal(b1-4)GlcNAc(b1-3)Gal(b1-4)GlcNAc(b1-2)Man(a1-6)]Man(b1-4)GlcNAc(b1-4)[Fuc(a1-6)]GlcNAc
# Outline: as §1
# [24] = biological target: Gal(b1-4)GlcNAc(b1-3)Gal(b1-4)GlcNAc(b1-3)Gal(b1-4)GlcNAc(b1-3)Gal(b1-4)GlcNAc(b1-3)Gal(b1-4)GlcNAc(b1-2)[Gal(b1-4)GlcNAc(b1-3)Gal(b1-4)GlcNAc(b1-3)Gal(b1-4)GlcNAc(b1-3)Gal(b1-4)GlcNAc(b1-3)Gal(b1-4)GlcNAc(b1-6)]Man(a1-6)[Gal(b1-4)GlcNAc(b1-3)Gal(b1-4)GlcNAc(b1-3)Gal(b1-4)GlcNAc(b1-3)Gal(b1-4)GlcNAc(b1-3)Gal(b1-4)GlcNAc(b1-2)Man(a1-3)]Man(b1-4)GlcNAc(b1-4)[Fuc(a1-6)]GlcNAc
# Outline: as §1
# [25] = biological target: Gal(b1-4)GlcNAc6P
# Outline: as §1
# [26] = biological target: Gal(b1-6)Gal
# Outline: as §1
# [27] = biological target: Gal3S(b1-3)GalNAc
# Outline: as §1
# [28] = biological target: Gal3S(b1-3)GlcNAc
# Outline: as §1
# [29] = biological target: Gal6S(b1-4)GlcNAc
# Outline: as §1
# [30] = biological target: GalNAc(a1-3)GalNAc(b1-3)Gal(a1-4)Gal(b1-4)Glc
# Outline: as §1
binder,measurement,setting,value
B1,glycan array binding signal (z-score),[1],-0.396
same,glycan array binding signal (z-score),[2],-0.362
same,glycan array binding signal (z-score),[3],0.033
same,glycan array binding signal (z-score),[4],1.17
same,glycan array binding signal (z-score),[5],6.16
same,glycan array binding signal (z-score),[6],4.46
same,glycan array binding signal (z-score),[7],2
same,glycan array binding signal (z-score),[8],-0.355
same,glycan array binding signal (z-score),[9],7.53
same,glycan array binding signal (z-score),[10],0.036
same,glycan array binding signal (z-score),[11],-0.324
same,glycan array binding signal (z-score),[12],-0.263
same,glycan array binding signal (z-score),[13],4.15
same,glycan array binding signal (z-score),[14],-0.42
same,glycan array binding signal (z-score),[15],-0.404
same,glycan array binding signal (z-score),[16],4.38
same,glycan array binding signal (z-score),[17],-0.371
same,glycan array binding signal (z-score),[18],-0.092
same,glycan array binding signal (z-score),[19],-0.387
same,glycan array binding signal (z-score),[20],4.53
same,glycan array binding signal (z-score),[21],-0.052
same,glycan array binding signal (z-score),[22],1.38
same,glycan array binding signal (z-score),[23],7.46
same,glycan array binding signal (z-score),[24],8.43
same,glycan array binding signal (z-score),[25],-0.348
same,glycan array binding signal (z-score),[26],-0.136
same,glycan array binding signal (z-score),[27],-0.369
same,glycan array binding signal (z-score),[28],-0.406
same,glycan array binding signal (z-score),[29],4.01
same,glycan array binding signal (z-score),[30],-0.403
